# Screens as filed in PubChem.
# DT40 TDP1 CPT – qHTS for Inhibitors of human tyrosyl-DNA phosphodiesterase 1 (TDP1): qHTS in cells in presence of CPT; hit rate 12% among 420,000; Potency, µM (series often up to 46.2 µM), for the others: at the top dose activity change, negative = growth inhibition, hits mostly inhibitors; chicken DT40 Tdp1-/-;hTDP1 cells + 20 nM CPT, ATP luminescence, 48 h; note: potency is the fitted concentration of half-maximal effect; nearly all actives have a fitted effect of over 55% in size
#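 Chicken DT40 Tdp1-/- cells stably complemented with human TDP1 were seeded at 400 cells/well in medium containing 20 nM camptothecin, exposed to pin-transferred compounds, and grown at 37 °C for at least 48 hr. Viability was read as ATP luminescence.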
# IL-1B inflam inh – qHTS for Inhibitors of Inflammasome Signaling: IL-1-beta AlphaLISA Primary Screen; activity change, % at 57.5 µM; THP-1 LPS/ATP IL-1B secretion, AlphaLISA, 16 h; stronger effect = lower value; AID 743279, 2014; hit rate 4.7% among 360,000; in the data active = activity change below about -50%; inconclusive = mostly about -30% to -49%
#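 THP-1 cells pretreated 1 hr with compounds (up to 57.5 uM final), then stimulated with LPS (250 ng/mL final) plus ATP (1.25 mM final); secreted IL-1B measured by AlphaLISA after 16 hr, decreased signal indicating inhibition.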
# ELG1 DNA repair – qHTS screen for small molecules that inhibit ELG1-dependent DNA repair in human embryonic kidney (HEK293T) cells expressing luciferase-tagged ELG1. HEK293T ELG1-luciferase reporter, luminescence, 16 h; DNA damage induced by 5-fluorouridine. Potency, µM (top dose mostly 46.1 µM), for inactives: top-dose activity change, negative = inhibition, actives largely listed as inhibitors. hit rate 2.3% among 330,000. AID 504467, 2011; note: potency is the fitted concentration of half-maximal effect; nearly all actives have a fitted effect of over 55% in size
#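 Luminescence from the luciferase reporter, measured 30 min after ONE-Glo reagent at room temperature, was the read-out. Beforehand, 2,000 cells per well were exposed for 16 hr at 37 °C to 5-fluorouridine together with compound or vehicle.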
# HT1080NT lethal – qHTS for induction of synthetic lethality in tumor cells producing 2HG: qHTS for the HT-1080-NT fibrosarcoma cell line. HT-1080-NT fibrosarcoma viability, CellTiter-Glo ATP luminescence, 48 h. Potency, µM (titrated, usually from 46.1 µM), without a hit: at the top dose activity, negative = less viability, actives largely listed as cytotoxic. hit rate 1.6% among 360,000. AID 686970, 2013;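 note: NT is the 2HG producing partner of a matched IDH1 knockdown line; potency is the fitted concentration of half-maximal effect; 0% = DMSO-treated cells and -100% = media-only wells without cells; nearly all actives have a fitted effect of over 55% in size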
#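 Viability by CellTiter-Glo luminescence after 48 h compound exposure at 37C of HT-1080-NT cells (750/well, RPMI, 5% FBS). % activity scaled between DMSO wells and medium-only wells, then curve-fitted and categorized by curve class.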
# HT1080 IDH1KD tx – qHTS for induction of synthetic lethality in tumor cells producing 2HG: qHTS for the HT-1080-IDH1KD cell line | HT-1080 IDH1 knockdown viability, ATP luminescence, 48 h | Potency, µM (titrated, usually from 46.1 µM), for the others: at the top dose activity, negative = toxicity, most hits filed as cytotoxic | hit rate 2% among 360,000 | AID 686971, 2013;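 note: potency is the fitted concentration of half-maximal effect; 0% = DMSO wells and -100% = cell-free medium wells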
#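 Assay cells: HT-1080 with IDH1 knockdown, 750 per well, RPMI/5% FBS. Exposure: 48 h at 37 °C following 2 h pre-incubation. Read: CellTiter-Glo luminescence; fitted concentration-response, curve class assigned.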
# TDP1 cell noCPT – qHTS for Inhibitors of human tyrosyl-DNA phosphodiesterase 1 (TDP1): qHTS in cells in absence of CPT. hit rate 15% among 420,000. Potency, µM (doses to about 46.2 µM), inactives show top-dose activity change, negative = growth inhibition, hits mostly inhibitors. DT40 Tdp1-/- hTDP1 cells, no CPT, ATP luminescence, 48 h; note: potency is the fitted concentration of half-maximal effect; nearly all actives have a fitted effect of over 55% in size
#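 Cells were dispensed at 400 per well, compounds added by pin tool, plates incubated ≥48 hr at 37 °C, then CellTiter-Glo added for 30 min at room temperature before luminescence reading. Line: DT40 Tdp1-/- complemented with hTDP1; camptothecin omitted.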
# The depositor's hits bear a star; i = inactive; ? = inconclusive; . = no result given; [ ] = remark or other dose. Only some compounds are listed: those with a hit (about 19% of all), similar ones and a draw of the others. Unless noted, calls come from the whole dose curve; as a rule, active = well fitted curve in the direction sought with a large enough effect; inconclusive = small, poorly fitted or top-dose-only effect, or another doubt; inactive = no such curve, though single readings can be large; an effect the other way counts as inactive or inconclusive. Unless noted, % is set by controls: 0 for no effect and ±100 for the full control effect.
SMILES,DT40 TDP1 CPT,IL-1B inflam inh,ELG1 DNA repair,HT1080NT lethal,HT1080 IDH1KD tx,TDP1 cell noCPT
CCCN(C(=O)c1cc(S(=O)(=O)N(C)c2ccc(OCC)cc2)ccc1C)C1CCS(=O)(=O)C1 (centres undefined),?,-12.3,9.8%,-2.1%,-1.2%,25.9µM*
CNC(=S)Nc1ccc(N2CCN(c3ccc(C(F)(F)F)cn3)CC2)nc1,?,-0.6,?,-6.4%,-2.5%,25.9µM*
COc1ccc(CCn2c(-c3cccc([N+](=O)[O-])c3)nc3nc4ccccc4nc32)cc1OC,-7.2%,6.9,?,-5.6%,1.2%,-11.0%
Cc1ccc2nc(C3CCCCC3)c(Cc3ccccc3C(F)(F)F)n2c1,-102.3%,-6.2,.,?,?,16.4µM*
COc1ccc(S(=O)(=O)N[C@@H](C)C(=O)OCC(=O)Nc2cc3oc4ccccc4c3cc2OC)cc1,?,13.3,?,3.7%,2.1%,14.6µM*
Cn1c(/C(C#N)=C(\O)c2ccc([N+](=O)[O-])s2)nc2ccccc21,15.4%,15.2,2.3%,-0.3%,7.6%,-3.1%
CCOc1ccc(N2CC(C(=O)Nc3nnc(CC)s3)CC2=O)cc1 (centres undefined),0.0%,18.1,9.6%,-8.8%,-2.0%,0.1%
CC(C)(C)OC(=O)NCCCC[C@H](NC(=O)c1[nH]cnc1C(=O)N[C@@H](Cc1ccccc1)C(=O)OC(C)(C)C)C(=O)OC(C)(C)C,20.6µM*,-55.7*,?,-4.7%,-17.3%,9.2µM*
COCCNC(=O)c1ccc(CS(=O)(=O)c2ccc(OC)cc2)o1,-13.4%,29.7,5.8%,0.7%,1.5%,-10.7%
CC(=NCCN1CCN(C(C)=C2C(=O)c3ccccc3C2=O)CC1)C1=C(O)CC(C)(C)CC1=O,-20.1%,2.8,-2.3%,7.2%,20.5%,-22.0%
O=C1CCCN2N=C(SCC(=O)Nc3cccc(F)c3)SC2=N1,20.6µM*,2.9,-25.2%,?,-21.7%,13µM*
O=C(O)/C=C/c1ccc(S(=O)(=O)NCc2ccco2)cc1,4.1%,-17.8,3.7%,3.9%,9.0%,-0.4%
N#C/C(=N\Nc1cccc(C(F)(F)F)c1)C(=O)c1csc(-c2cccnc2)n1,16.4µM*,22.6,?,-9.0%,?,25.9µM*
Fc1ccc(-c2nc3nc4ccccc4nc3n2Cc2ccco2)cc1,?,-1.6,3.7%,-4.1%,-0.6%,?
CCOC(=O)CSc1nc2c(sc(=S)n2-c2ccccc2OC)c(=O)n1Cc1ccco1,-15.2%,9.9,-10.2%,-17.8%,-0.4%,-0.8%
Cc1ccc(N(CC(=O)Nc2cc(C)ccc2C)S(=O)(=O)c2c(C)noc2C)cc1,?,.,.,.,.,23.1µM*
Cc1ccc(S(=O)(=O)N2CCC(c3ccncc3)CC2)c(C)c1,20.6µM*,.,.,.,.,10.3µM*
O=C(Cn1c(-c2cscn2)nc2ccccc21)Nc1ccccc1F,7.94µM*,-5.1,1.2%,-7.2%,?,?
CCOc1ccccc1NC(=O)Cn1ncc2c([nH]c3ccccc32)c1=O,-18.4%,.,.,.,.,-25.4%
Cc1cccc(OCC(=O)NNC(=O)CCCCC(=O)NNC(=O)COc2cccc(C)c2)c1,0.2%,4.4,4.4%,0.0%,13.7%,13.4%
CCC1C(=O)NCCN1Cc1ccc2c(c1)CN(Cc1ccc3c(c1)OCCO3)CCO2 (centres undefined),?,.,.,.,.,-28.4%
CCOC(=O)O[C@]1(C(=O)COC(=O)CC)CC[C@H]2[C@@H]3CCC4=CC(=O)C=C[C@]4(C)[C@H]3[C@@H](O)C[C@@]21C,?,-28.3,6.8%,14.4%,15.2%,?
CC(O)CSc1nc2c(c(=O)n(C)c(=O)n2C)n1CCCc1ccccc1 (centres undefined),?,21.1,-2.5%,-4.1%,-6.6%,?
O=C(N/N=C/c1ccc(OC(F)F)cc1OC(F)F)c1ccc(Br)cc1,-10.3%,16.0,?,14.9%,13.4%,20.6%
COc1ccc(Cc2nc(C(=O)Nc3ccccc3)cs2)cc1,-9.9%,-53.6*,?,?,-16.1%,?
SMILES,DT40 TDP1 CPT,IL-1B inflam inh,ELG1 DNA repair,HT1080NT lethal,HT1080 IDH1KD tx,TDP1 cell noCPT
CCn1cc(C(=O)N[C@@H](CCSC)C(=O)NC(C)(C)CO)c(=O)c2cc3c(cc21)OCO3,-8.7%,-22.5,10.5%,-6.5%,0.6%,-6.2%
CCOC(=O)N1CCC(N2C(=O)c3ccc(C(=O)Nc4cccc(OC)c4)cc3C2=O)CC1,?,3.2,-0.2%,0.3%,4.6%,?
O=C(CCCSc1ccc(Cl)cc1)Nc1ccccc1O,5.6%,-3.7,?,-19.5%,-6.7%,?
Cc1cccc2cc(CN(C(=O)c3ccc(-c4ccc(F)cc4)cc3)C3CC3)c(N3CCC(O)CC3)nc12,?,.,.,.,.,23.1µM*
C=CCn1c(=O)c2c3c(sc2n2c(Nc4ccc(OC)cc4)nnc12)CCCC3,9.2µM*,-70.9*,8.2µM*,2.1%,8.0%,8.2µM*
CO/N=C/c1ccc(N2CCN(C(=O)c3cccc(C(F)(F)F)c3)CC2)c([N+](=O)[O-])c1,14.6µM*,-23.4,?,-3.6%,?,20.6µM*
COc1ccc(/C=N\Nc2ccc([N+](=O)[O-])cc2[N+](=O)[O-])c(C(=O)O)c1OC,-28.3%,-10.1,0.0%,-13.8%,1.1%,-22.6%
O=C1C2C(C(=O)N1/N=C/c1ccc([N+](=O)[O-])o1)C1C=CC2C12CC2 (centres undefined),16.4µM*,-91.0*,-5.9%,?,?,23.1µM*
CC(C)N(C(=O)[C@H]1CC(CC(=O)NCC23CC4CC(CC(C4)C2)C3)C(=O)N2CCc3c([nH]c4ccccc34)[C@]12C)C(C)C (some centres undefined),13µM*,-54.7*,-14.0%,-3.7%,2.0%,23.1µM*
CC(C)(C)c1ccc(-c2nc(NC(=O)CSc3ncnc4sc5c(c34)CCCC5)ns2)cc1,?,.,.,.,.,4.11µM*
Cc1nc2cccnc2n1-c1cccc(C(=O)N2CCN(c3cccc(Cl)c3)CC2)c1,4.11µM*,.,.,.,.,4.61µM*
O=C(CSc1nnc2ccc(-c3ccccn3)nn12)Nc1ccccc1F,-25.6%,-5.5,13.4%,2.6%,0.6%,6.0%
COc1ccc(OC)c2c1sc(=NC(=O)C(C)(C)C)n2C,20.6µM*,3.4,21.8%,1.1%,18.1%,?
COc1ccccc1OCC(=O)NCC1CCCN(Cc2cnn(C(C)C)c2)C1 (centres undefined),13.0%,4.5,?,3.8%,7.8%,-23.6%
